PrPC surface inh: inhibitors of human cell surface prion protein PrPC, primary screen, cell-based, TR-FRET. Major prion protein (Homo sapiens), P04156. TR-FRET read-out. inhibition, % at 13.8 µM. 370,000 tested, 0.43% active; in the data active = inhibition above about 24%
SARS 3CLpro inh: SARS-CoV 3CLpro protease inhibitors, primary screen, biochemical, quenched FRET; inhibition, % at 6 µM; 290,000 tested, 0.14% active; Replicase polyprotein 1ab (Severe acute respiratory syndrome coronavirus), P0C6X7; recombinant SARS-CoV 3CLpro, quenched FRET peptide cleavage; in the data active = inhibition above about 12%
Mtb FBA inh: Mtb FBA enzyme inhibitors, primary screen, biochemical, fluorescence, strain H37Rv; inhibition, % at 1 µM; 360,000 tested, 2.3% active; purified M. tuberculosis FBA, fluorescence read-out; Fructose-bisphosphate aldolase (Mycobacterium tuberculosis (strain ATCC 25618 / H37Rv)), …; AID 588726, 2011
Target sequence (P9WQA3 whole entry, looked up): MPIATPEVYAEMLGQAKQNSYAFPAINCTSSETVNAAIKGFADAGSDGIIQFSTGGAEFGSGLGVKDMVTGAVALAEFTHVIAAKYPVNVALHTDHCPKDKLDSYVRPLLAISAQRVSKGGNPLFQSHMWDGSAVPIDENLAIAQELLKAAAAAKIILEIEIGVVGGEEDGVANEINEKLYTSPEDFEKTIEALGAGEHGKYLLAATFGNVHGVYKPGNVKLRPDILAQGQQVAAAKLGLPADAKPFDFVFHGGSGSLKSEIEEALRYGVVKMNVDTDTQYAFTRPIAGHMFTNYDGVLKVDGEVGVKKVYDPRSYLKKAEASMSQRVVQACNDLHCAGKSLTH
GDH-TPI counter-1: GDH-TPI coupling enzyme inhibitors, primary screen, artefact control for M. tuberculosis FBA inhibitor project, biochemical, absorbance, full deck; inhibition, % at 4.8 µM; 360,000 tested, 1.2% active; GDH-TPI coupled enzyme counterscreen, NADH absorbance; AID 588335, 2011; in the data active = inhibition above about 30%
BH1578 lux ind: inducers of Vibrio cholerae quorum light production without autoinducers, primary screen, BH1578 luxS cqsA deficient, single point; V. cholerae BH1578 lux reporter, luminescence, 6 h; activation, % at 18.7 µM; 350,000 tested, 0.16% active; AID 588436, 2011; in the data active = activation mostly above about 9.7%, no sharp cut-off
Mtb FBA confirm: M. tuberculosis aldolase blockers, biochemical, fluorescence, strain H37Rv, confirmation | purified M. tuberculosis FBA, fluorescence read-out | shares compounds with Mtb FBA inh | AID 651616, 2012 | inhibition, % at 1 µM | 5,600 tested, 78% active
GDH-TPI counter-2: GDH-TPI coupling enzyme inhibitors, artefact control for M. tuberculosis FBA inhibitor project, biochemical, fluorescence, high throughput. shares compounds with Mtb FBA inh. GDH-TPI coupled enzyme counterscreen. inhibition, % at 1 µM. 5,600 tested, 81% active. AID 652141, 2013; in the data active = inhibition above about 10%
Large screens that a line does not name were inactive (follow-up assays come after a bar, where shown). Most compounds without a hit are left out; they make up all but 3.9% or so of the library. Cut-off read from the data, not from the text of the source, unless noted: active = inhibition above about 27%; inactive = the rest.

COCCn1cc(C(=O)NCc2cccs2)c2c3ccccc3n(C)c2c1=O	none
COc1ccccc1-c1oc2ccccc2c1-c1ccc2c(c1)OCO2	none (no result: SARS 3CLpro inh)
CC(=O)OC1CCC2(C)C(CCC3C2CC(=O)C2(C)C3CC(C3CCCC3=O)C2C(C)=O)C1 (centres undefined)	none (no result: SARS 3CLpro inh)
COc1cc(/C=C/C(=O)Nc2ccncc2)cc(OC)c1OC	Mtb FBA inh 38 | Mtb FBA confirm 74 | GDH-TPI counter-2 66
CCn1c(=O)n2n(c1=O)[C@]1(C=C(C)C2)CN(Cc2ccc(OC)cc2OC)C(NC(=O)c2ccccc2)=N1	none (no result: SARS 3CLpro inh, Mtb FBA inh, GDH-TPI counter-1, BH1578 lux ind)
N#Cc1nc(-c2ccc([N+](=O)[O-])cc2)oc1N1CCCCC1	none
COc1ccc(N(C)C(=O)CCC(=O)Nc2ccc3nc(N4CCOCC4)cc(C)c3c2)c(OC)c1	none
Cc1ccc(-c2cc3nc(-c4ccccc4)cc(NCCCO)n3n2)cc1	Mtb FBA inh 83 (no result: SARS 3CLpro inh) | Mtb FBA confirm 72 | GDH-TPI counter-2 54
CCOc1nc(Nc2ccc(OC)cc2OC)nc(OCC)n1	none
Cc1c(CCC(=O)O)c(=O)oc2cc(OCc3cccc(F)c3)ccc12	Mtb FBA inh 86 | Mtb FBA confirm inactive | GDH-TPI counter-2 inactive
CN(C)c1nnc(-c2ccc(Cl)cc2)o1	Mtb FBA inh 66 | Mtb FBA confirm active | GDH-TPI counter-2 active
Cc1nc(C/C(=N\Nc2ccccc2)c2ccc(O)cc2O)cs1	none
CC(Oc1ccc(Br)cc1)C(=O)Nc1ccc(N2CCOCC2)cc1N1CCOCC1 (centres undefined)	none (no result: SARS 3CLpro inh)
Cc1ccc(/C=C/C(=O)NCCc2cccc(Cl)c2)o1	none
CCOc1ccc2nc(NCCNC(=O)CC)c(C#N)cc2c1	Mtb FBA inh 43.2 | Mtb FBA confirm 104.6 | GDH-TPI counter-2 114.4
CCc1ccc2nc(N=C(N)N)nc(C)c2c1	Mtb FBA inh 40.0 | Mtb FBA confirm 177.3 | GDH-TPI counter-2 133.0
O=c1cc(-c2cccs2)oc2ccc(Cl)cc12	Mtb FBA inh 38, GDH-TPI counter-1 38 | Mtb FBA confirm 156 | GDH-TPI counter-2 120
C(#CC1=CCCCC1)CNCc1ccccc1	none (no result: SARS 3CLpro inh, Mtb FBA inh, GDH-TPI counter-1, BH1578 lux ind)
COc1ccc2nc(/C=N/NC(=O)[C@H](CCSC)NC(=O)OC(C)(C)C)ccc2c1	Mtb FBA inh 60.2, GDH-TPI counter-1 32.1 | Mtb FBA confirm 53.1 | GDH-TPI counter-2 56.0
O=C(CC1CCCC1)OCn1nnc2ccccc2c1=O	none
N#C/C(=N\Nc1ccc(Cl)cc1)C(N)=S	none
Cc1ccc(C(c2nc3ccccc3[nH]2)n2c(-c3ccccc3)nc3ccccc32)cc1 (centres undefined)	Mtb FBA inh 28 (no result: SARS 3CLpro inh, GDH-TPI counter-1, BH1578 lux ind) | Mtb FBA confirm inactive | GDH-TPI counter-2 inactive
Cc1ccc(COC(=O)c2nn(C)c(=O)c3ccccc23)cc1	none
CC(=O)c1sc(Nc2cccc3ccccc23)nc1C	none (no result: SARS 3CLpro inh)
CC1(C)CC(=O)C2=C(C1)NC(=O)NC2c1ccccc1 (centres undefined)	none
c1ccc(-c2cnc(-c3cccnc3)o2)cc1	Mtb FBA inh 93 | Mtb FBA confirm 192 | GDH-TPI counter-2 155
Cc1ccc(-c2cc(C(F)F)nc(S(C)(=O)=O)n2)cc1	Mtb FBA inh 34.0 | Mtb FBA confirm 111.6 | GDH-TPI counter-2 85.7
COc1cc2c(C(=O)N3CCN(c4cccc(Cl)c4)CC3)cn(CC(C)C)c(=O)c2cc1OC	none
COc1cccc2cc(C(=O)NCC3CCCO3)c(=O)oc12 (centres undefined)	none
CCOC(=O)c1cccc(-c2cc(C(C)=O)c3n(c2=O)CCC3)c1	none (no result: SARS 3CLpro inh, Mtb FBA inh, GDH-TPI counter-1, BH1578 lux ind)
Clc1ccc(-c2cc3nc(NCc4cccc(Cl)c4)ccn3n2)cc1	none (no result: SARS 3CLpro inh)
COc1cccc(C2Nc3ccc4ccccc4c3C3=C2C(=O)CC(C)(C)C3)c1OCC(=O)O (centres undefined)	Mtb FBA inh 64.7 | Mtb FBA confirm 132.1 | GDH-TPI counter-2 113.5
C=CCn1c(C(C)C)nc2ccccc21	none
COc1ccc2cc(C(=O)NCc3ccccc3)c(=O)oc2c1	Mtb FBA inh 33 | Mtb FBA confirm 65 | GDH-TPI counter-2 50
Cc1nc2scc(C)n2c(=O)c1S(=O)(=O)NCC1CCN(Cc2ccc(F)cc2)CC1	Mtb FBA inh 32 | Mtb FBA confirm 121 | GDH-TPI counter-2 90
N#Cc1c(C#N)c(-c2ccccc2)n(-c2ccccc2)c1N	none
COC(=O)C1=CN(CCOC23CC4CC(CC(C4)C2)C3)C=C(C(=O)OC)C1c1ccsc1	Mtb FBA inh 62.6 | Mtb FBA confirm 100.8 | GDH-TPI counter-2 85.3
c1ccc(COc2ccc(-c3cc4nc(NCCOc5ccccc5)ccn4n3)cc2)cc1	none (no result: SARS 3CLpro inh)
Cc1ccc(NC(=O)CSC(C)C(=O)OCc2cc(=O)oc3cc(O)ccc23)cc1 (centres undefined)	Mtb FBA inh 41 (no result: SARS 3CLpro inh) | Mtb FBA confirm active | GDH-TPI counter-2 active
C[C@@H]1C=CC(=O)O[C@@H]1c1ccc(Cl)cc1	none (no result: Mtb FBA inh, GDH-TPI counter-1, BH1578 lux ind)
COC(=O)/C=c1\[nH]c2nnc(C)n2c1=O	Mtb FBA inh 84 | Mtb FBA confirm active | GDH-TPI counter-2 active
CCC1(C)Cc2ccccc2-c2nc3n(c(=O)c21)CC(C(=O)O)S3 (centres undefined)	Mtb FBA inh 39 | Mtb FBA confirm inactive | GDH-TPI counter-2 inactive
Cn1c(NC(=O)c2ccccc2)nc(Cc2ccccc2)c1-c1ccccc1	none (no result: SARS 3CLpro inh, Mtb FBA inh, GDH-TPI counter-1, BH1578 lux ind)
CN(c1ccccc1)S(=O)(=O)c1cccc(NC(=O)c2cc(=O)c3ccccc3o2)c1	none
CC(=O)N1CCN(c2nc(CC(C)C)c3c(c2C#N)CCC3)CC1	Mtb FBA inh 38 | Mtb FBA confirm 48 | GDH-TPI counter-2 35
Cc1cc(C)n2cc(CSc3nnnn3-c3ccccc3C)nc2n1	none
O=C1CCCc2c1ccc1ccccc21	none (no result: SARS 3CLpro inh)
Cc1ccc(S(=O)(=O)N2CCC(C(=O)NC3CC(C)(C)NC(C)(C)C3)CC2)cc1C	none
C=CCn1c(C)cc(C(=O)Cn2c(C(C)O)nc3ccccc32)c1C (centres undefined)	Mtb FBA inh 74 | Mtb FBA confirm 156 | GDH-TPI counter-2 119
CCOC(=O)c1sc(N(Cc2ccccc2)C(=O)CCl)nc1C	none
O=C(Cn1c(=O)oc2ccccc21)N1CCCC1	none
O=C(N/N=C/c1cccc2ccccc12)c1cc2ccccc2o1	none
